Assay outcomes (PubChem BioAssay)
RPL19A-GFP yeast: RPL19A-GFP expression modulators in yeast, primary screen, cell-based, S. cerevisiae, multiplex flow cytometry, MLPCN; S. cerevisiae RPL19A-GFP strain, 3 h; hits give low values; percent response vs DMSO, % at 10 µM; hit rate 0.3% among 330,000; AID 2025, 2009;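 active = percent response vs DMSO below 50%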;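 also: median channel GFP fluorescence of the barcoded RPL19A-GFP strain; lower means less RPL19A-GFP as with rapamycin TOR inhibition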
VLA-4 inh: inhibition in human VLA-4 binding assay, primary screen, VLA-4 allosteric modulator project, MLPCN library, flow cytometry, VLA-4 expressing cells; inhibition, % (about 7 µM as worked out from the volumes in the protocol); ligand binding flow cytometry; AID 2557, 2010; hit rate 0.2% among 330,000; Integrin alpha-4 (Homo sapiens), P13612; in the data active = inhibition above about 50%
AGP1-GFP MLPCN: modulators of AGP1-GFP expression in yeast TOR pathway, primary screen, cell-based, multiplex flow cytometry, S. cerevisiae, MLPCN library; 3 h; GFP as percent of DMSO wells; GFP response vs DMSO, % at 10 µM; hit rate 0.02% among 320,000;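 active = GFP response relative to DMSO above a set limit, near screen average plus 3 SD, cut at about 150% in these data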;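 also: median GFP channel fluorescence of the gated AGP1 strain per well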
MEP2 TOR yeast: modulators of MEP2-GFP levels in yeast, primary screen, S. cerevisiae, multiplex flow cytometry, MLPCN library | AID 2016, 2009 | GFP response vs DMSO, % at 10 µM | S. cerevisiae MEP2-GFP strain, 3 h; 100% = DMSO control level | hit rate 0.51% among 330,000;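 active = GFP response versus DMSO above a set limit, roughly screen mean plus 3 SD, cut at about 180% in these data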;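 also: median GFP fluorescence of the barcode-gated MEP2-GFP cells per well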
CIT2 TOR yeast: modulators of CIT2-GFP expression in yeast, primary screen, S. cerevisiae, GFP fusion, multiplex flow cytometry, MLPCN library; hit rate 0.065% among 320,000; S. cerevisiae CIT2-GFP strain, 3 h; 100 means same as DMSO wells; GFP response vs DMSO, % at 10 µM;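 active = GFP response relative to DMSO above a set limit, near the screen mean plus 3 SD, cut at about 150% in these data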;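 also: ratio of well median GFP fluorescence to mean of DMSO wells on the plate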
LAP4-GFP MLPCN: modulators of LAP4-GFP expression in yeast, primary screen, S. cerevisiae, multiplex flow cytometry, MLPCN library; 3 h; median GFP as percent of DMSO wells; hit rate 0.34% among 320,000; GFP response vs DMSO, % at 10 µM; AID 2023, 2009;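 active = GFP response vs DMSO above a set limit, about the screen mean plus 3 SD, cut at about 150% in these data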
LAP4-GFP pick2: LAP4-GFP expression modulators in yeast, confirmation, cell-based, second cherry pick, flow cytometry; shares compounds with LAP4-GFP MLPCN; S. cerevisiae LAP4-GFP strain, 3 h; GFP response vs DMSO, % at 10 µM; hit rate 20% among 590;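 active = GFP signal as percent of the solvent control above about 150%, meaning raised reporter expression, limit read from the data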
MEP2 cherry2: modulators of MEP2-GFP levels in yeast, confirmation, S. cerevisiae, flow cytometry GFP, second cherry picks. hit rate 10% among 590. GFP response vs DMSO, % at 10 µM. shares compounds with LAP4-GFP MLPCN. S. cerevisiae MEP2-GFP strain, 3 h;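 active = GFP signal above 150% of the solvent control wells, that is a rise of more than half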;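 also: median channel GFP fluorescence of all gated yeast cells per well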
RPL19A GFP CP2: RPL19A-GFP modulators in TOR pathway yeast, confirmation, cell-based, S. cerevisiae, flow cytometry, second cherry pick; GFP response vs DMSO, % at 10 µM; shares compounds with LAP4-GFP MLPCN; AID 2623, 2010; S. cerevisiae RPL19A-GFP strain, 3 h; hits give low values; 100% means same as DMSO wells; hit rate 3% among 590;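 active = under 65% GFP response relative to DMSO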;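 also: median GFP channel fluorescence per well over the all cells gate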
CIT2-GFP pick2: modulators of CIT2-GFP expression in yeast, confirmation, flow cytometry, second cherry pick, single plex; shares compounds with LAP4-GFP MLPCN; S. cerevisiae CIT2-GFP strain, 3 h; DMSO control wells read 100%; GFP response vs DMSO, % at 10 µM; hit rate 8% among 590;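 active = GFP response vs DMSO above about 150%, limit read from the data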;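 also: median green fluorescence per well over all gated yeast cells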
AGP1 GFP CP2: AGP1-GFP expression modulators, hit retest, confirmation, cell-based, flow cytometry, S. cerevisiae, cherry pick set 2; shares compounds with LAP4-GFP MLPCN; percent response vs DMSO, % at 10 µM; 590 tested, under 10 active; S. cerevisiae AGP1-GFP strain, 3 h; AID 2643, 2010;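 active = over 150 percent of DMSO response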;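 also: median GFP channel fluorescence over all cells without mother daughter split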
Yeast autofluor: compound autofluorescence in yeast s288c, dose response, artefact control for yeast TOR pathway GFP screen, s288c strain; shares compounds with LAP4-GFP MLPCN; S. cerevisiae s288c, 520 nm autofluorescence, flow cytometry, 3 h; hits give high values; zero means same as solvent-only cells; fluorescence change (kMESF span) at 33 µM; 610 tested, under 10 active; AID 2757, 2010;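 active = fluorescence span over the dose series, or activity score, above about 33, limit read from the data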
Of the large screens only hits and unclear results are named; the others gave an inactive call (follow-up assays come after a bar, where shown). A selection: hits, their analogues and other compounds. The true share with any hit is near 1.1%.

Cc1c(NC2=C(Cl)C(=O)N(c3ccccc3)C2=O)c(=O)n(-c2ccccc2)n1C	none | Yeast autofluor inactive
NC(=O)CC12CC3CC(C1)CC(CC(N)=O)(C3)C2	none
O=C1OCCC1Sc1nnc(-c2ccc(Br)cc2)o1 (centres undefined)	none | LAP4-GFP pick2 inactive | MEP2 cherry2 inactive | RPL19A GFP CP2 inactive | CIT2-GFP pick2 inactive | AGP1 GFP CP2 inactive
CCN1C(=O)[C@@H]2[C@@H](c3ccc(-c4ccc(F)cc4)c(OC)c3)N3CCCC[C@@]3(C(=O)OC)[C@@H]2C1=O	none
CCOC(=O)C1CCN(c2cc(=O)n(C3CCCCC3)c(=O)[nH]2)CC1	none
O=c1c2sc(-c3ccccc3)cc2nc2n1CCC2	none | LAP4-GFP pick2 inactive | MEP2 cherry2 inactive | RPL19A GFP CP2 59 | CIT2-GFP pick2 inactive | AGP1 GFP CP2 inactive | Yeast autofluor inactive
COC(=O)c1ccc(CSc2nc3c(c(=O)n2-c2ccc(C)cc2)SCC3)o1	LAP4-GFP MLPCN 171.6 | LAP4-GFP pick2 inactive | MEP2 cherry2 inactive | RPL19A GFP CP2 inactive | CIT2-GFP pick2 inactive | AGP1 GFP CP2 inactive
O=C(CN(c1cccc(Br)c1)S(=O)(=O)c1ccccc1)N/N=C/c1cc([N+](=O)[O-])ccc1O	none
O=C(NN1C(=O)NC2(CCCCC2)C1=O)c1cccs1	none
Fc1cccc(Nc2ncnc3c2cnn3-c2ccccc2)c1	LAP4-GFP MLPCN 157 | LAP4-GFP pick2 inactive | MEP2 cherry2 inactive | RPL19A GFP CP2 inactive | CIT2-GFP pick2 inactive | AGP1 GFP CP2 inactive | Yeast autofluor inactive
O=c1ccc2c(-c3ccccc3)c3ccc(O)cc3oc-2c1	none
COc1cc(S(=O)(=O)Nc2cccc3cn[nH]c23)c(OC)cc1C	CIT2 TOR yeast 167 | LAP4-GFP pick2 inactive | MEP2 cherry2 inactive | RPL19A GFP CP2 inactive | CIT2-GFP pick2 inactive | AGP1 GFP CP2 inactive
O=C(CCC(F)(F)F)N1CCCC(N2CCN(c3cccc(Cl)c3)CC2)C1 (centres undefined)	none
CC(NC(=O)c1c(O)c2ccccc2n(C)c1=O)c1ccccc1 (centres undefined)	none
COc1ccc(CCN2CC(C(=O)Nc3ccc(S(C)(=O)=O)cc3)CC2=O)cc1OC (centres undefined)	none
